Compounds with a hit are over-represented: about 1.5% of the library has one in this group of screens.
RECQ1 inh-1: qHTS Assay for Inhibitors of RecQ-Like Dna Helicase 1 (RECQ1). hit rate 0.54% among 240,000. AID 2549, 2010. Potency, µM (doses to about 57.3 µM), for the others: at the top dose activity, negative = inhibition, hits mostly inhibitors. RECQ1 DNA unwinding, red fluorescence kinetic read. ATP-dependent DNA helicase Q1 (Homo sapiens), P46063;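 further: potency means the concentration at half of the fitted maximal effect; plate controls were vehicle for no effect and no enzyme for full effect; nearly all actives have a fitted effect of over 30% in size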
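50 nM RECQ1T1 preincubated 15 min with compound in Tris pH 8.0 buffer with MgCl2, DTT, Tween-20 and 2.5 ug/ml poly(dI-dC); started with 200 nM TAMRA/BHQ-2 forked duplex and 2 mM ATP. Unwinding read as fluorescence (525/598 nm), two reads 2 h apart.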
WRN inhibitor: qHTS for Inhibitors of WRN Helicase | Bifunctional 3'-5' exonuclease/ATP-dependent helicase WRN (Homo sapiens), Q14191 | WRN helicase unwinding, fluorescent forked duplex, kinetic | Potency, µM (top dose mostly 114 µM), inactives show at the highest dose activity change, negative = inhibition, most hits filed as inhibitors | hit rate 0.46% among 360,000; further: potency means the concentration at half of the fitted maximal effect; nearly all actives have a fitted effect of over 55% in size
Target sequence (Q14191 whole entry, looked up): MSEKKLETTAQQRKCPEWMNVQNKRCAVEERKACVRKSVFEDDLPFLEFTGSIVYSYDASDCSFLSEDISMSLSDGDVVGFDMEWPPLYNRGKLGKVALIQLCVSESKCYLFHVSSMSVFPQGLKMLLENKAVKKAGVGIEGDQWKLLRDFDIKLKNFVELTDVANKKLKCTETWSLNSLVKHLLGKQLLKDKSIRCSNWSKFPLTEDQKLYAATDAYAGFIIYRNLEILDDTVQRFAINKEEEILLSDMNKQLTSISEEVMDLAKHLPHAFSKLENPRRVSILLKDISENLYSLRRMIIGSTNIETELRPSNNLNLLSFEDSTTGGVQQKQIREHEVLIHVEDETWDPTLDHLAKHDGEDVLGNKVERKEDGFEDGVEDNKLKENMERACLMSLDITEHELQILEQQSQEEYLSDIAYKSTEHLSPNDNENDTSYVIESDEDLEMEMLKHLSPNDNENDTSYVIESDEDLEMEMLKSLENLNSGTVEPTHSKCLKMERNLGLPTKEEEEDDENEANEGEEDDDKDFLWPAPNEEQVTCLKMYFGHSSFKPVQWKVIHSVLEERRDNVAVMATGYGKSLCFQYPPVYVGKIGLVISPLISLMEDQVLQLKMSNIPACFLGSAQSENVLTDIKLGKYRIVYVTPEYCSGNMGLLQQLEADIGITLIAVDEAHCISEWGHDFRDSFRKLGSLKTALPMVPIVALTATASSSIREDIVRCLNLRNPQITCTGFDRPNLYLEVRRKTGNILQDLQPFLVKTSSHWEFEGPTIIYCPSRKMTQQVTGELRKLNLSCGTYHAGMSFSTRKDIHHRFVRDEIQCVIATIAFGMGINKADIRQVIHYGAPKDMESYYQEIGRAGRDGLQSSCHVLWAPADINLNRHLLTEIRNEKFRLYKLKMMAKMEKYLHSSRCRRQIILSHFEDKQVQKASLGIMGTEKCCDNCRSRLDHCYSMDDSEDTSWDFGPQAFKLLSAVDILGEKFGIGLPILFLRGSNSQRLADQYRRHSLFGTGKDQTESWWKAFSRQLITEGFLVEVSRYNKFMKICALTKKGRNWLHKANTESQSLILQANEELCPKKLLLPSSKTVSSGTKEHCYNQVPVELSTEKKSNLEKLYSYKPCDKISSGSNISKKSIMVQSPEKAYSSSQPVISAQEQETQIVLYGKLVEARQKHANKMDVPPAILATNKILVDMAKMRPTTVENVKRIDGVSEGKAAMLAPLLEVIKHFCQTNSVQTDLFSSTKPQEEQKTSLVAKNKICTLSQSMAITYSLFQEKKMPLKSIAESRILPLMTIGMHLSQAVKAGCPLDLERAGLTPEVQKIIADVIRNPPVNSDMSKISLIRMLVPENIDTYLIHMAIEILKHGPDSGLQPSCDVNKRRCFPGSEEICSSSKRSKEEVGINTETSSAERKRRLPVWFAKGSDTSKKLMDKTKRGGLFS
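Primary qHTS, 1536-well format. 20 nM WRN + compound, 15 min RT; start with 100 nM forked fluorophore/quencher duplex, 2 mM ATP (final); kinetic read ex 525/em 598 nm.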
APEX1 inh: qHTS Assay for Inhibitors of the Human Apurinic/apyrimidinic Endonuclease 1 (APE1); Potency, µM (doses to about 65.8 µM), for inactives: at the highest dose activity change, negative = inhibition, hits mostly inhibitors; hit rate 0.35% among 350,000; recombinant APE1, TAMRA/BHQ-2 abasic DNA cleavage fluorescence; DNA repair nuclease/redox regulator APEX1 (Homo sapiens), P27695;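 further: potency means the concentration at half of the fitted maximal effect; plate controls were vehicle for no effect and reference inhibitor for full effect; nearly all actives have a fitted effect of over 55% in size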
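APE1 at 0.75 nM preincubated 15 min at room temperature with compound. Reaction then started with 50 nM double-stranded THF-abasic substrate labelled with TAMRA/BHQ-2, and 525/598 nm fluorescence read kinetically. Activity taken as third-minus-first read difference, normalized to DMSO and NSC13755 controls.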
BLM inh: qHTS Assay for Inhibitors of Bloom's syndrome helicase (BLM) | Potency, µM (highest dose often 56.1 µM), for the others: at the highest dose activity change, negative = inhibition, hits mostly inhibitors | recombinant BLM DNA unwinding, fluorescence dequenching | RecQ-like DNA helicase BLM (Homo sapiens), P54132 | hit rate 0.2% among 350,000;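 further: potency means the concentration at half of the fitted maximal effect; plate controls were vehicle for no effect and no enzyme for full effect; nearly all actives have a fitted effect of over 35% in size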
FEN1 inh: qHTS Assay for the Inhibitors of Human Flap endonuclease 1 (FEN1) | P39748 | Recombinant FEN1 flap cleavage, fluorescence, 15 min | Potency, µM (titrated, usually from 114 µM), without a hit: at the top dose activity change, negative = inhibition, hits mostly inhibitors | hit rate 0.35% among 390,000; further: potency means the concentration at half of the fitted maximal effect; nearly all actives have a fitted effect of over 65% in size
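Quantitative HTS format: each compound was titrated, incubated with 10 nM nuclease for 15 min at room temperature, then challenged with flap substrate at 50 nM final. Signal change over 15 min gave concentration–effect curves.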
PI5P4Ka inh: qHTS for Inhibitors of phosphatidylinositol 5-phosphate 4-kinase (PI5P4K) | hit rate 1.2% among 330,000 | PI5P4Kalpha enzyme, ADP-Glo luminescence, 60 min; stronger effect = lower value | Phosphatidylinositol 5-phosphate 4-kinase type-2 alpha (Homo sapiens), P48426 | max response, %; active means max response of -50% or lower; inconclusive means between -30% and -50%; inactive means -30% or higher; further: value at the top dose of about 77 µM
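qHTS, 1536-well: enzyme/substrate mix, compound by pin tool, 5 microM ATP final; RT 60 min; ADP-Glo reagents 1 (45 min) then 2 (30 min); luminescence.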
RECQ1 conf: Confirmation qHTS Assay for Inhibitors of RecQ-Like Dna Helicase 1 (RECQ1) | shares compounds with RECQ1 inh-1 | RECQ1 helicase DNA unwinding, fluorescence | Potency, µM (series often up to 229 µM), without a hit: at the top dose activity change, negative = inhibition, hits mostly inhibitors | hit rate 28% among 610 | AID 2708, 2010; further: potency means the concentration at half of the fitted maximal effect; nearly all actives have a fitted effect of over 45% in size
ADP FP counter: Counterscreen for RECQ1 Inhibitors: ADP Fluorescence Polarization Displacement Assay | shares compounds with RECQ1 inh-1 | ADP fluorescence polarization displacement counterscreen | AID 2711, 2010 | hit rate 27% among 530 | Potency, µM (series often up to 228 µM), for the others: at the highest dose activity change, negative = inhibition, hits mostly inhibitors; further: potency means the concentration at half of the fitted maximal effect; nearly all actives have a fitted effect of over 45% in size
RECQ1 inh-2: Confirmation qHTS Assay for Inhibitors of RecQ-Like Dna Helicase 1 (RECQ1) - Round 2 Cherry Picks. shares compounds with RECQ1 inh-1. recombinant RECQ1 DNA unwinding, red fluorescence. Potency, µM (series often up to 119 µM), inactives show at the top dose activity, negative = inhibition, actives largely listed as inhibitors. hit rate 15% among 1,100. AID 504841, 2011; further: potency means the concentration at half of the fitted maximal effect; nearly all actives have a fitted effect of over 50% in size
* marks the source's active call; other numbers are inactive results; i = inactive; ? = inconclusive; . = no result given; [ ] = dose if it differs, or a comment. Unless noted, the call rests on the fitted dose curve; in most records, active means well fitted curve in the direction sought with a large enough effect; inconclusive means small, poorly fitted or top-dose-only effect, or another doubt; inactive means no such curve, though single readings can be large; an effect the other way counts as inactive or inconclusive. Unless noted, on the % scale 0 is the no-effect control and ±100 the full control effect.

SMILES | RECQ1 inh-1 | WRN inhibitor | APEX1 inh | BLM inh | FEN1 inh | PI5P4Ka inh | RECQ1 conf | ADP FP counter | others
Cc1ccc(N2C(=O)c3n[nH]c(C)c3C2c2ccc(C(C)C)cc2)cc1 (configuration not stated) | . | . | . | -4% | -7% | . | . | .
COc1ccc(OC)c(CNS(=O)(=O)c2ccc3c(c2)CCCN3C(C)=O)c1 | . | . | . | -12% | -6% | . | . | .
C=CCn1c(SCC(=O)NCc2ccccc2)nnc1-c1ccccc1O | -2% | 5% | -5% | -6% | -5% | 0 | -3% | 4%
Cc1cccc(NC(=O)c2cnn3c2NC(=C2CC2)C=C3C(F)F)n1 | . | . | 10% | . | . | . | . | .
O=C(/C=C/c1ccco1)N(c1ccccn1)c1ccccn1 | ? | 50µM* | ? | ? | ? | ? | . | . | RECQ1 inh-2=45µM*
Cc1cccc(Cn2cnc3c(cnn3C(C)(C)C)c2=O)c1F | . | . | -5% | . | -23% | . | . | .
CCCCCNc1oc(-c2cccc3ccccc23)nc1C#N | . | . | -6% | . | . | . | . | .
N=C1S/C(=C\c2ccc(-c3ccccc3C(=O)O)o2)C(=O)N1c1ccc2c(c1)OCO2 | -2% | ? | ? | -20% | ? | -74* | ? | ?
O=[N+]([O-])c1ccccc1S(=O)(=O)N1CCN(c2nc(-c3cccs3)nc3ccccc23)CC1 | . | . | . | . | 12% | . | . | .
Cc1ccc(Nc2nnc(SCC(=O)NC(Cc3c[nH]c4ccccc34)C(=O)O)s2)cc1 (configuration not stated) | i | -23% | -4% | -2% | -12% | -29 | -3% | 13%
CCCNC(=O)Nc1cc(C(=O)NCc2cccc(OCC)c2)ccc1N1CCCC1 | . | . | . | 2% | -4% | . | . | .
CC(=O)c1cccc(S(=O)(=O)N2CCCC(c3nc(-c4ccc(C)o4)no3)C2)c1 (configuration not stated) | ? | -18% | 0% | -4% | -18% | . | . | . | RECQ1 inh-2=-28%
Brc1ccccc1CN1CCC(N2CCCCC2)CC1 | ? | -8% | -4% | -5% | -13% | . | . | . | RECQ1 inh-2=-2%
CCCCCCCCCCCCCC[n+]1ccc(C)cc1 | . | . | . | -11% | . | . | . | .
Cc1ccc(C(c2ccc(C)o2)c2cccc([N+](=O)[O-])c2O)o1 | ? | ? | 7% | -10% | -19% | -56* | . | . | RECQ1 inh-2=?
Cc1ccc(OCC(O)Cn2c3ccccc3c3ccccc32)cc1 (configuration not stated) | ? | -12% | -4% | -10% | -7% | . | . | . | RECQ1 inh-2=-48%
CC(=O)Nc1ccc(S(=O)(=O)/N=C2\SCCN2S(=O)(=O)c2ccc(NC(C)=O)cc2)cc1 | ? | -8% | ? | 4% | -4% | -11 | . | . | RECQ1 inh-2=-11%
Cc1ccc(C)c(N2CCN(C(=O)Cn3cnc4sc(C)c(S(=O)(=O)N5CCN(c6ncccn6)CC5)c4c3=O)CC2)c1 | . | . | . | -3% | 12% | . | . | .
COc1ccc(CNC(=O)Nc2ccc3c(c2)N(C)C(=O)c2ccccc2S3)cc1 | . | . | . | -2% | 11% | . | . | .
Nc1nc(Nc2cccc(Cl)c2)nc(NCCO)c1[N+](=O)[O-] | ? | -33% | -3% | ? | ? | -63* | . | . | RECQ1 inh-2=50µM*
CSC1=NSC2=NC(=O)/C(=C\c3cccs3)C(=N)N12 | -7% | -18% | 1% | -1% | 4% | ? | . | .
O=C1N/C(=N/NC(=O)c2cccc3ccccc23)S/C1=C\c1ccccc1OCc1ccccc1 | ? | 56µM* | 10% | -26% | ? | -55* | . | . | RECQ1 inh-2=?
O=c1c2ccccc2ncn1-c1ccc(Cl)cc1Cl | 2% | -11% | -2% | 2% | -5% | 7 | . | .
COc1ccc(-c2noc(CCC(=O)N(C)c3cc(Cl)ccc3OC)n2)cc1 | . | . | . | -6% | 0% | . | . | .
O=C(NC(Nc1nc2ccccc2s1)(C(F)(F)F)C(F)(F)F)c1ccccc1 | -2% | -4% | 4% | -5% | -3% | 10 | . | .
SMILES | RECQ1 inh-1 | WRN inhibitor | APEX1 inh | BLM inh | FEN1 inh | PI5P4Ka inh | RECQ1 conf | ADP FP counter | others
O=C(CSc1nc2ccccc2nc1Cc1ccc(Cl)cc1)N1CCCc2ccccc21 | . | . | . | -7% | -3% | . | . | .
O=C(O)CCCC(=O)N1CCc2cc(S(=O)(=O)NCc3ccccc3)ccc21 | -10% | 5% | 9% | 1% | 6% | -11 | -8% | 11%
O=C(Nn1c(Cc2ccccc2)nc2ccccc2c1=O)c1c(O)c2cccc3c2n(c1=O)CCC3 | i | -4% | 1% | -3% | -10% | 10 | ? | ?
CC1=CC2=NC(=O)/C(=C\c3cc(C)n(-c4ccccc4F)c3C)C(=N)N2O1 | -4% | 2% | 2% | -3% | -10% | -11 | . | .
COc1ccc(NC(=O)CN2C(=O)COc3ccc(S(=O)(=O)N4CCCCC4)cc32)cc1Cl | . | . | . | -11% | -10% | . | . | .
COc1ccc(NC(=O)c2ccc3c(SCC(=O)O)c4c(nc3c2)CCCC4)c(OC)c1 | ? | -9%[11.6 µM] | ? | -29% | ? | -10 | . | . | RECQ1 inh-2=-6%
O=C(O)c1ccc(N=C2SCC(=O)N2Cc2ccccc2)cc1 | -6% | -26% | 3% | 2% | -1% | 2 | . | .

Screening results deposited in PubChem by National Center for Advancing Translational Sciences (NCATS).
